These results are taken from the supplement of paper PMC8726507.

This assay concerns Plasmodium falciparum NF54-HGL (transmission to Anopheles stephensi). Briefly: percentage of barcode signal found in uninfected mosquitoes (transmission-blocking activity); higher = stronger blocking of transmission to mosquito, active = 80 or more. The conditions noted are these: 10 µM; gametocyte preincubation time 24 h; readout time post-feed 8 days. On the procedure: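 The mixture was fed to Anopheles stephensi in 96-well plates as blood meals tagged with DNA-barcoded Asaia bacteria. Eight days later, mosquitoes were classed infected or uninfected by luminescence (mean + 5 SD of unfed controls). Barcodes were quantified by Luminex MagPlex-TAG in the pooled uninfected and infected Asaia cultures, background-corrected, and the score is % of barcode signal in uninfected mosquitoes = 100*Iu/(Iu+Ii).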
`O=C(c1ccc(NCCO)cc1)C1C[C@H]1c1ccc(Cl)cc1` (stereo not given in full): the “percentage of barcode signal found in uninfected mosquitoes” value (shortened to “percentage of barcode signal found”) was 39.6% (inactive). Then `O=C(c1ccco1)N(CCCn1ccnc1)c1nc2c(Cl)cccc2s1`, with 17.2% (inactive); and `O=C(c1[nH]nc2c1CCCC2)N1CCN(Cc2ccc3c(c2)OCO3)CC1`, with 9.05% (inactive). As to `O=C(NCCc1c[nH]c2ccccc12)c1cc2ccccc2oc1=O`, the “percentage of barcode signal found” value was -1.49% (inactive). For the molecule `O=C(NCc1nnc2n1CCCCC2)c1ccc(-c2ccc(F)cc2)o1`, the “percentage of barcode signal found” value was -11% (inactive).

As for `COc1ccc(-c2cc(NC(=O)c3ccc(F)cc3Cl)ccc2OC)cc1`, the “percentage of barcode signal found” value is -1.77% (inactive). Then `CN1CCCC1CCO[C@](C)(c1ccccc1)c1ccc(Cl)cc1` (stereo not given in full), with 87.8% (active). In the case of `Cc1ccc(NC(=O)c2nc[nH]c2C(=O)Nc2nc3ccccc3[nH]2)c(C)c1`, the “percentage of barcode signal found” value was 73.8% (inactive).

With `COc1cc2ncnc(NC3CCN(Cc4ccccc4)CC3)c2cc1OC`, the “percentage of barcode signal found” value was 31% (inactive). For `Nc1nc(N)c2c3c(sc2n1)CN(Cc1ccccc1)CC3` the value was 11.7% (inactive). Then `NCC(=O)N1CCn2c(nc(-c3ccccc3)c2Nc2ccc3c(c2)OCO3)C1`, with 80.9% (active). Then `CN(C(=O)c1cc2c(-c3cncnc3)cccc2[nH]1)c1ccccc1`, with 66.4% (inactive); and `NCCCC(N)(C(=O)O)C(F)F` (stereo not given), with 37.7% (inactive); and `Cc1cnc(CCNC(=O)c2cc(-c3ccc(Cl)cc3)cs2)[nH]1`, with 7.14% (inactive). Regarding `CCCNC(=O)N1CCC2(CC1)CC(=O)c1cc(C)ccc1O2`, the “percentage of barcode signal found” value is 11.9% (inactive).

Take `CCCCc1ccc(NC(=O)Nc2ccc(O[C@H]3CCCC[C@@H]3N(C)c3ccccc3)c(F)c2)cc1`: the “percentage of barcode signal found” value was 28.1% (inactive). For `CCCn1c(CNc2ccccc2O)nc2ccccc21` the value was 34.7% (inactive); for `O=C(C1CCN(c2nnnn2-c2ccccc2)CC1)N1CCc2ccccc2C1`, 46.7% (inactive); for `CC(Oc1cccc(Cl)c1)C(=O)Nc1ccc2oc(-c3ccncc3)nc2c1` (stereo not given), 47.8% (inactive). For `CCOC(=O)NC(=O)c1ccsc1NC(=O)c1nc2ccccc2s1` the value was -0.298% (inactive); for `COCC(C)NC(=O)CSc1ncnc2sc(-c3ccccc3)cc12` (stereo not given), 47.4% (inactive); for `Cc1nc(-c2ccccn2)nc(N2CCC(Cc3ccccc3)C2)c1Cl` (stereo not given), 78% (inactive). For `CN1CCN(CCCOc2ncc(Nc3ncc(-c4ccc(C(F)(F)F)c(F)c4)nc3C(N)=O)cn2)CC1` the value was 75.6% (inactive). For the molecule `CN(C)CCNC(=O)N1CCCN(c2ncnc3cc(-c4ccccc4)sc23)CC1`, the “percentage of barcode signal found” value was 34.3% (inactive).

As to `O=C1N(Cc2cc3ccccc3s2)CC2CN(Cc3ccccc3)CCN12` (stereo not given), the “percentage of barcode signal found” value is 58.1% (inactive).
